# According to PubChem BioAssay AID651661 (Broad Institute, 2012):
# Values joined by “and” are separate entries in the source; they are usually repeats but may differ in a detail not shown here. Equal entries are not always repeated. The campaign covered roughly 350,000 compounds. About 2,300 (0.66%) were called active.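 How the source made its calls: active means mean inhibition of at least 50% after viability correction, with every replicate also passing that limit; inconclusive means mean reaches 50% but only one of two replicates passes; inactive means the rest.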 For the sample, actives were picked, then their nearest neighbours and some compounds at random. Where a structure was tested more than once in an assay, its records may differ in their call.
# Experiment: EWS/Fli-driven NR0B1 reporter inhibitors, primary screen, A673 cells, NR0B1 luciferase, luminescence, MLPCN library (AID 651661);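 further: firefly luciferase signal divided by Alamar Blue viability fluorescence both relative to DMSO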
# Conditions: viability-normalised, at 12.6 µM, stronger effect = higher value
row,Compound,inhibition
1,CC(C)c1cc(C(=O)NC2CCCCCC2)c2ccccc2n1,-3.93% (inactive)
2,CCOc1ccc(OCc2ccc(C(=O)N(C)c3ccccc3)o2)cc1,-36.4% (inactive)
3,Cc1cc(-c2ccc(C)c(S(=O)(=O)Nc3ccc(S(N)(=O)=O)cc3)c2)on1,5.81% (inactive)
4,COc1cccc(S(=O)(=O)N2C[C@@H]3N[C@H](C2)C3c2ccc(-c3cccc(C(=O)N(C)C)c3)cc2)c1 (stereo partly drawn),10.3% (inactive) and 3.54% (inactive)
5,CCCNC(=O)N1C[C@@H](C)[C@@H](OC)CN(C)C(=O)c2ccc(NC(=O)C3CCC3)cc2OC[C@@H]1C,-1.5% (inactive)
6,CCOc1ccccc1N1CCN(C(=O)COc2ccc3c(C)cc(=O)oc3c2)CC1,6.43% (inactive)
7,CCCC(=O)Nc1ccc2c(c1)C(=O)N(C)[C@H]1CC[C@@H](CC(=O)NCC(F)(F)F)O[C@@H]1CO2,3% (inactive)
8,CNC[C@H]1OCCCC[C@@H](C)Oc2ccc(NC(=O)Nc3ccc(C(F)(F)F)cc3)cc2C(=O)N([C@H](C)CO)C[C@H]1C,-7.97% (inactive)
9,Oc1c(Cl)cc(Cl)c(Cl)c1Cc1c(O)c(Cl)cc(Cl)c1Cl,50.1% (active)
10,CN(C)CCCNC(=O)C[C@H]1CC[C@H]2[C@@H](COC[C@H](O)CN2CC2CCCCC2)O1,-0.386% (inactive)
11,O=C(NCc1cccc(F)c1)[C@H]1[C@H](CO)[C@H]2Cn3c(cccc3=O)[C@@H]1N2,-7.63% (inactive)
12,N#Cc1cccc(-c2ccc(C3[C@H]4CNC[C@@H]3N4S(=O)(=O)c3ccc(-c4ccccc4)cc3)cc2)c1 (stereo partly drawn),3.68% (inactive) and -7.87% (inactive)
13,O=c1cc(-c2ccccc2)[nH]c2cc(F)ccc12,54.2% (active)
14,C[C@H](CO)N1C[C@H](C)[C@H](CN(C)C(=O)Nc2ccc3c(c2)OCO3)Oc2cc(C#Cc3ccncc3)ccc2S1(=O)=O,22.2% (inactive)
15,COCC#Cc1ccc(CC[C@H]2O[C@H]3CC[C@@H](CO)O[C@H]3C[C@H]2NC(=O)Nc2c(C)noc2C)cc1,-3.3% (inactive)
16,O=C(NC1CCCC1)N1CC(=O)N2[C@H](C1)[C@H](c1ccc(/C=C/c3ccccc3)cc1)[C@@H]2CO,3.76% (inactive)
17,CCCNC(=O)[C@H]1[C@H](CO)[C@H]2Cn3c(cccc3=O)[C@H]2N1Cc1ccccc1Cl,-2.68% (inactive)
18,Cc1cc(=O)c2ccc(NC(=O)c3ccccc3)cc2[nH]1,9.56% (inactive)
19,O=C(C1CCCC1)N1CC(=O)N2[C@H](C1)[C@@H](c1ccc(-c3ccccc3F)cc1)[C@@H]2CO,-3.17% (inactive)
20,C=CCn1c(C)cc(C2=NNC(=NCC)SC2)c1C,91.7% (active)
21,CCCN1C[C@@H](C)[C@@H](OC)CN(C)C(=O)c2ccc(NC(=O)c3ccc(F)cc3)cc2OC[C@@H]1C,-2.15% (inactive)
22,O=C([C@H]1[C@H](CO)[C@H]2Cn3c(cccc3=O)[C@@H]1N2Cc1cocn1)N1CCCCC1,-0.44% (inactive)
23,CN(C)CCN1CCN(c2cc(-c3cccc(Cl)c3)nc3ccnn23)CC1,1.41% (inactive)
24,C[C@H](CO)N1C[C@H](C)[C@@H](CN(C)C(=O)NC2CCCCC2)Oc2c(NC(=O)Nc3ccc(F)cc3)cccc2C1=O,4.64% (inactive)
25,Clc1ccc(Nc2ccc3ccccc3n2)cc1,-53.3% (inactive)

row,Compound,inhibition
1,C=CCOc1ccc(/C=C2\SC(=S)N(CCC(=O)O)C2=O)cc1,78.5% (active)
2,Cc1ccc(C)c(S(=O)(=O)N2CCN(c3ncnc4sccc34)CC2)c1,51.5% (active)
3,COc1ccccc1-n1ccnc1SCC(=O)NC(C)(C)C,0.699% (inactive)
4,C[C@@H]1CN([C@H](C)CO)C(=O)c2cc(NS(=O)(=O)c3cn(C)cn3)ccc2O[C@@H]1CN(C)Cc1ccc(C(=O)Nc2ccccc2N)cc1,-4.91% (inactive)
5,COc1ccc2c3c(n(C)c2c1)[C@H](CO)NCC31CCN(C(=O)Nc2ccccc2F)CC1,9.22% (inactive)
6,O=C(C[C@H]1C[C@H]2c3cc(NC(=O)NC4CCCC4)ccc3O[C@H]2[C@H](CO)O1)NCCc1ccccc1,-0.115% (inactive)
7,COc1cccc(-n2c(=S)[nH]c3c(oc4ccccc43)c2=O)c1,-11.6% (inactive)
8,Cc1onc(-c2ccccc2)c1C(=O)N=C(N)c1ccc(Cl)cc1,-16.4% (inactive)
9,COc1cccc(S(=O)(=O)N(C)C[C@@H]2Oc3ncc(-c4cccc(C(=O)N(C)C)c4)cc3C(=O)N([C@H](C)CO)C[C@H]2C)c1,-6.58% (inactive)
10,C[C@@H]1CN([C@H](C)CO)C(=O)Cc2cc(NC(=O)C3CCCCC3)ccc2O[C@H]1CN(C)S(=O)(=O)c1ccc(Cl)cc1,4.11% (inactive)
11,C[C@@H]1C[C@@H]2O[C@H]2/C=C\C=C\C(=O)Cc2c(Cl)c(O)cc(O)c2C(=O)O1,76.6% (active)
12,O=C(C[C@@H]1C=C[C@@H](NS(=O)(=O)c2ccccc2)[C@H](CO)O1)N1CCN(c2ccccc2)CC1,2.46% (inactive)
13,COc1ccccc1S(=O)(=O)N1C[C@@H]2N[C@H](C1)C2c1ccc(-c2cccc(C)c2)cc1 (stereo partly drawn),61.1% (active) and 2.71% (inactive)
14,C[C@H](CO)N1C[C@H](C)[C@H](CN(C)C(=O)NC2CCCCC2)Oc2ccc(NC(=O)CCCN(C)C)cc2CC1=O,-7.51% (inactive)
15,CNC[C@H]1Oc2ccc(N(C)C)cc2CC(=O)N([C@@H](C)CO)C[C@@H]1C,14.1% (inactive)
16,CCS(=O)(=O)N1CC2(C1)CN(S(=O)(=O)c1ccccc1)[C@H](CO)c1c2c2ccc(OC)cc2n1C,-5.22% (inactive)
17,CN(C)C(=O)[C@@H]1[C@@H](CO)[C@@H]2Cn3c(ccc(C4=CCCC4)c3=O)[C@H]1N2Cc1ccccn1,-3.42% (inactive)
18,COc1ccc2c3c(n(C)c2c1)[C@H](CO)N(Cc1ccccc1Cl)CC31CN(C(=O)CN(C)C)C1,6.01% (inactive)
19,CCNC(=O)C[C@@H]1CC[C@@H]2[C@@H](COc3ccc(NC(=O)Nc4ccccc4F)cc3C(=O)N2C)O1,-3.28% (inactive)
20,C[C@@H]1CN([C@H](C)CO)C(=O)Cc2cc(NC(=O)CCCCCC(=O)Nc3ccccc3N)ccc2O[C@H]1CN(C)S(=O)(=O)c1ccc(F)cc1,-11% (inactive)
21,CO[C@H]1CN(C)C(=O)c2ccc(NC(=O)NC(C)C)cc2OC[C@@H](C)N(C(=O)CN(C)C)C[C@H]1C,8.16% (inactive)
22,Cc1cccc(CNS(=O)(=O)c2ccc(-c3cnc(C4CC4)o3)cc2)c1,-1.32% (inactive)
23,CCOC(=O)c1c(C)[nH]c2c1-c1ccccc1C(=O)C2=O,75.3% (active)
24,CN(CC(=O)NCc1ccc2c(c1)OCO2)CC(=O)Nc1ccc(F)c(F)c1F,3.77% (inactive)
25,CCN(CC)CCNC(=O)c1ccc(NC(=O)c2cc(-c3ccncc3)nc3ccccc23)cc1,8.49% (inactive)

row,Compound,inhibition
1,Cc1ccc(CCC(=O)Nc2ncc(Cc3cc(Cl)ccc3Cl)s2)o1,54% (active)
2,Cc1ccc(-c2cc(=O)c3ccc(F)cc3[nH]2)cc1,-5.43% (inactive)
3,O=C(c1ccccc1)N1CC(=O)N2[C@@H](CO)[C@H](c3ccc(C#CC4CC4)cc3)[C@@H]2C1,-6.36% (inactive)
4,CNC[C@H]1Oc2cc(C#CC3CCCC3)ccc2S(=O)(=O)N([C@H](C)CO)C[C@@H]1C,3.9% (inactive)
5,CC(=O)N1[C@H](CO)[C@H](c2ccc(-c3ccccc3)cc2)[C@H]1CNC(=O)NC(C)C,0.423% (inactive)
6,COC(=O)c1ccc(NCc2cc(O)ccc2O)cc1,61.8% (active)
7,Cc1ccc(S(=O)(=O)N(C)C[C@@H]2Oc3c(NC(=O)c4ccncc4)cccc3C(=O)N([C@@H](C)CO)C[C@@H]2C)cc1,-2.33% (inactive)
8,Cc1ccccc1S(=O)(=O)N1[C@H](CO)[C@@H](c2ccc(-c3ccccc3)cc2)[C@@H]1C#N,18.6% (inactive)
9,C[C@@H](NC(=O)C[C@H]1CC[C@H]2[C@H](COc3ccc(NS(=O)(=O)c4ccc(Cl)cc4)cc3C(=O)N2C)O1)c1ccccc1,13.8% (inactive)
10,O=C(C[C@H]1C[C@@H]2c3cc(NC(=O)c4cccnc4)ccc3O[C@@H]2[C@@H](CO)O1)NCc1ccccc1F,6.33% (inactive)
11,COc1ccccc1-c1ccc2n(c1=O)C[C@@H]1[C@@H](CO)[C@H](C(=O)NCc3ccccc3Cl)N[C@H]21,-17.8% (inactive)
12,CO[C@@H]1CN(C)C(=O)c2cc(NC(=O)Nc3ccccc3F)ccc2OC[C@H](C)NC[C@H]1C,-10.4% (inactive)
13,NC1=CC(=O)C(=O)c2cccnc21,57.3% (active)
14,COc1ccc(NC(=O)C2(C)Cc3c(-c4cccc(NC(C)=O)c4)ccnc3O2)cc1OC (stereo not drawn),12.4% (inactive)
15,CCOC(=O)CN/C=C(\C#N)c1ccc(F)cc1,-7.7% (inactive)
16,CCOC(=O)c1c(NC(=O)CSc2nccc(=O)[nH]2)sc(C)c1C,1.69% (inactive)
17,C[C@H](CO)N1C[C@H](C)[C@@H](CN(C)C(=O)Nc2ccc(F)cc2)OCCCC[C@H](C)Oc2ccc(NC(=O)c3ccncc3)cc2C1=O,-7.08% (inactive)
18,C[C@H](CO)N1C[C@H](C)[C@@H](CN(C)Cc2ccncc2)Oc2ncc(C#CC3CC3)cc2C1=O,-3.48% (inactive)
19,O=[N+]([O-])/C=C/c1ccc2c(ccn2Cc2ccccc2)c1,68.6% (active)
20,CC(C)(C)c1ccc(Oc2ccc(N)cc2)cc1,65.3% (active)
21,COCC(=O)Nc1ccc2c(c1)C(=O)N(C)[C@@H]1CC[C@@H](CC(=O)NCC(F)(F)F)O[C@H]1CO2,-7.87% (inactive)
22,CC1(C(=O)NCc2ccco2)Cc2c(-c3ccc4c(c3)OCO4)ccnc2O1 (stereo not drawn),57.5% (active)
23,CC[C@]1(O)C[C@@H]2CN(CCc3c([nH]c4ccccc34)[C@@](C(=O)OC)(c3cc4c(cc3OC)N(C)[C@H]3[C@@](O)(C(=O)OC)[C@H](OC(C)=O)[C@]5(CC)C=CCN6CC[C@]43[C@@H]65)C2)C1,63% (active)
